# Assay results taken from article PMC5540273 (PLoS ONE, 2017).
# Assays:
# DLK = test system: T1, DLK
# T1 construct: gene MAP3K12
# DMPK2 = test system: T2, DMPK2
# T2 construct: gene CDC42BPG
# DRAK1 = test system: T3, DRAK1
# T3 construct: gene STK17A
# 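Also: kd values determined as follow-up on hits from a single-replicate KINOMEscan panel screen.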
structure (smiles),measurement,setting,value
CC(C)(C)c1ccc(C(=O)Nc2cn3cc(-c4cccnc4)ccc3n2)cc1,Kd,CLK1,280 nM
CS(=O)(=O)c1ccc(-c2nc3n(c2-c2ccncc2)CCC3)cc1 [SKF-105942],Kd,CSK,> 10 µM
CCn1c(-c2cccnc2O)nc2cnccc21 [SB-736715],Kd,CSNK1A1L,> 10 µM
CN(C)CCN(C)C(=O)c1cc(-c2ccncc2)c(-c2ccc(Cl)c(O)c2)o1.Cl.Cl [SB-710397],Kd,CSNK1D,220 nM
CSc1nn2c(=O)cc(N3CCOCC3)nc2n1Cc1cccc(C(F)(F)F)c1C [GSK2363608],Kd,CSNK1G1,> 10 µM
Cc1cccc(-c2nc(Nc3ccc4[nH]ncc4c3)c3ccccc3n2)n1 [GW857175],Kd,CSNK2A1,100 nM
Cc1ccccc1-n1cnc2c(N)ncnc21 [SKF-97510],Kd,DAPK1,> 10 µM
Cc1cc(N2Cc3ccccc3C2)nc(Nc2ccc(S(=O)(=O)N3CCOCC3)cc2)n1.Cl [GSK1669917],Kd,DAPK3,> 10 µM
CC(=O)Nc1nc2cnc(Nc3cc(NC(=O)c4cccc(CCC#N)c4)ccc3C)nc2s1,Kd,DDR2,> 10000 nM
Cc1ccc(NC(=O)Nc2cc(C(C)(C)C)nn2-c2ccccc2)cc1 [GSK1014915],Kd,DDR2,410 nM
COc1ccc(CNC(=O)NC2CCN(c3ccnc(Nc4cc(OC)c(OC)c(OC)c4)n3)C2)cc1 (stereo not shown) [GSK1379748],Kd,DLK,5100 nM
Cc1cc(-c2ccc3c(c2)CC[C@@H](N[C@@H](C)c2ccccc2)C3)cnc1N.Cl [GW412617],Kd,DLK,280 nM
Cc1cccc(-c2nc(C)cc(Nc3ccncc3)n2)n1 [GSK257997],Kd,DMPK2,560 nM
COc1ccc2nc(-c3cccc(C)n3)nc(Nc3ccncc3)c2c1 [GSK204919],Kd,DMPK2,510 nM
Nc1nc(-c2nccs2)c(-c2ccnc3ccccc23)s1 [GW693542],Kd,DMPK,> 10 µM
C[C@@H]1CCCCN1c1cc(-c2ccc3c(N)n[nH]c3c2)nc(N)n1 [GSK2258759],Kd,DRAK1,88 nM
